# Compound activity as filed in PubChem.
# In the library only some 3.5% were active in any assay of this set; here they are far more common.
# Pf apPOL inh: Pf-apPOL DNA polymerase inhibition | Recombinant Pf-apPOL, molecular beacon fluorescence, 1.5 h | inhibition, % at 10 µM | 210,000 tested, 0.25% active
# mHTT CaM bind: mHTT-calmodulin interaction abrogation; inhibition, % at 15 µM; P42858; AlphaScreen His-mHTT/GST-CaM binding, luminescence; 190,000 tested, 3.6% active; AID 1671202
# Target sequence (P42858 whole entry, looked up, change not shown): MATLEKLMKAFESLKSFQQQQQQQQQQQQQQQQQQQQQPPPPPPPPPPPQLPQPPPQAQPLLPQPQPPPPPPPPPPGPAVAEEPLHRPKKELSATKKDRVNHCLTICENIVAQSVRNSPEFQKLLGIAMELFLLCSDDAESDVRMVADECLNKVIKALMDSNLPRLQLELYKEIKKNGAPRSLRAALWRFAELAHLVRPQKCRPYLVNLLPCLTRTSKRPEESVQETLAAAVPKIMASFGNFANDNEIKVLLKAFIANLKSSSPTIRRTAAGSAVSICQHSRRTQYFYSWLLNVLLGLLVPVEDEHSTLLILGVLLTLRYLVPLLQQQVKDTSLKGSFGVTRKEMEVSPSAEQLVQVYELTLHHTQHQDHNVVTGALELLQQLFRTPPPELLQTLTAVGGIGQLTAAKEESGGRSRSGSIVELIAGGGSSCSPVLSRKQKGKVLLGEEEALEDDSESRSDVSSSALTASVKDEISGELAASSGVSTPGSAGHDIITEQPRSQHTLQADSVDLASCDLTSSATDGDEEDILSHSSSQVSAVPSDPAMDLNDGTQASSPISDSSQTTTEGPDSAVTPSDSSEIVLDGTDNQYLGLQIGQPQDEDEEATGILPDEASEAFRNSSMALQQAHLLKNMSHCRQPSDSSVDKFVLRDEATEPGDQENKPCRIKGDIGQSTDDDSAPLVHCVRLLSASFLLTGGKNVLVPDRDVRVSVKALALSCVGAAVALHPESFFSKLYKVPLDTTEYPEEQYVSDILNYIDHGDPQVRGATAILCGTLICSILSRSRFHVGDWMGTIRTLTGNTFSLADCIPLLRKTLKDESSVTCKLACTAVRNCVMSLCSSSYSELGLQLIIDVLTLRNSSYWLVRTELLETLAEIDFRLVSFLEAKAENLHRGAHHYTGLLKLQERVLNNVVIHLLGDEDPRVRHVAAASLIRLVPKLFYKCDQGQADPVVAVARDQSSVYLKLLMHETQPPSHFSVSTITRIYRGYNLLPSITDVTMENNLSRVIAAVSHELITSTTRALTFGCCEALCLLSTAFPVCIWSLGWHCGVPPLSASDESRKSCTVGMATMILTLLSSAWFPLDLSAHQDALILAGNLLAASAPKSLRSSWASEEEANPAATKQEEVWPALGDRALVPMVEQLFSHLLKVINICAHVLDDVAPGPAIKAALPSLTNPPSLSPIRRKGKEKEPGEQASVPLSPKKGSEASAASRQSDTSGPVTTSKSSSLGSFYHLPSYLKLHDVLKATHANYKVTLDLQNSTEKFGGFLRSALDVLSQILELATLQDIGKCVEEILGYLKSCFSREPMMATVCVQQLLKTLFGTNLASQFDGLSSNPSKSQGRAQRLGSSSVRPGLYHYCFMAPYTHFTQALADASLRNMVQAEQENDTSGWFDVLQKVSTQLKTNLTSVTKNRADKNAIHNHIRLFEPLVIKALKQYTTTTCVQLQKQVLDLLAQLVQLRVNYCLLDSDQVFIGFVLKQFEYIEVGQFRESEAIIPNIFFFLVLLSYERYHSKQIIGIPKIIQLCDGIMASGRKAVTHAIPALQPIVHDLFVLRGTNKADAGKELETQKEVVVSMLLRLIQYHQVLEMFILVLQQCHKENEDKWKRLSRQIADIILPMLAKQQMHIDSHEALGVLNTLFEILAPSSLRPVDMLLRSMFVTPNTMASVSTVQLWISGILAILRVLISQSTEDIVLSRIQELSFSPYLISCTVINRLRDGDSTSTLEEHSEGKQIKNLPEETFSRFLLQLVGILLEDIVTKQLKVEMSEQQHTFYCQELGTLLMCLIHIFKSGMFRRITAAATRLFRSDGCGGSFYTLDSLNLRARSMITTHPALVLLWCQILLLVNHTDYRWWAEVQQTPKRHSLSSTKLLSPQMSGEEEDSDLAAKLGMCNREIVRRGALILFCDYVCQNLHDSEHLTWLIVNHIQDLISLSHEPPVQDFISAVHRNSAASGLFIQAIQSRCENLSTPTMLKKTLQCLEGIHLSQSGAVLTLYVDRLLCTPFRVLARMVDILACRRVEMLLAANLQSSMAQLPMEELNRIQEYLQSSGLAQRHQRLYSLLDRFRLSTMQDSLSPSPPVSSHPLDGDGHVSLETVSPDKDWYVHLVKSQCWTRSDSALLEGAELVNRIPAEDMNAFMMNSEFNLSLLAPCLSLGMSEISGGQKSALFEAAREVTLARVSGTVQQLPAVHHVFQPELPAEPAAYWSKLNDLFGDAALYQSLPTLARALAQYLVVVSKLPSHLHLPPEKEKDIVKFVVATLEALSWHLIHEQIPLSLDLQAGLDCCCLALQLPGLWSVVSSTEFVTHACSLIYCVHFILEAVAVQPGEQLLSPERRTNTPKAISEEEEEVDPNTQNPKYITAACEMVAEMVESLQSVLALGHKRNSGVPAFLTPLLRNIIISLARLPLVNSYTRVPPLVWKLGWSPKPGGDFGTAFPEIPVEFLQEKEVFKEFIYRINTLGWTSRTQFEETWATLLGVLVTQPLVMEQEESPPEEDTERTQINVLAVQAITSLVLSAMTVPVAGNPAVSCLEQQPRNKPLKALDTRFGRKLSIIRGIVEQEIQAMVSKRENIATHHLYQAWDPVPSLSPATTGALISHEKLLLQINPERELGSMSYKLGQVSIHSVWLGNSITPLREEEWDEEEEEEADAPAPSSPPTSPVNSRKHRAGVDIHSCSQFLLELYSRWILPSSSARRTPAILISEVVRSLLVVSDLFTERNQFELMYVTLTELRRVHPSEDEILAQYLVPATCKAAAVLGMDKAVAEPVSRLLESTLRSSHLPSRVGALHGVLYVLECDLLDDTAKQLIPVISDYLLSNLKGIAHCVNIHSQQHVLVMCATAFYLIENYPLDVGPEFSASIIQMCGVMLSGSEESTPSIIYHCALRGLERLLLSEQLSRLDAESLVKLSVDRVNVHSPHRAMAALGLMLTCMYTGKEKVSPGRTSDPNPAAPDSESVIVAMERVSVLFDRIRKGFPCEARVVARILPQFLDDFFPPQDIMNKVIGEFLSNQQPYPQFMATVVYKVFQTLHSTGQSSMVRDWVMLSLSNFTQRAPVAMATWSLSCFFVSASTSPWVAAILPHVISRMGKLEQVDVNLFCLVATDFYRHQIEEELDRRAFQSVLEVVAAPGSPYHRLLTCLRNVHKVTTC
# A number is an active result; n = inactive; x = no result given. Rule as the data show it: active = inhibition above about 50%; inactive = the rest.
SMILES,Pf apPOL inh,mHTT CaM bind
COc1ccc(NC(=O)N2CCC(Oc3nc4c(Cl)cccc4s3)CC2)c(OC)c1,n,n
COc1ccc(NC(=O)N2CCc3cn(CC(C)C)c4cccc(c34)C2)cc1OC,n,n
O=C(Cc1ccccc1F)N1CCC(COc2ccccc2C(=O)N2CCCCC2)CC1,70.6,n
Cn1ncc([N+](=O)[O-])c1C(=O)NNC(=S)NC1CCCC1,x,n
O=C(NC(Nc1ccccc1Cl)C(Cl)(Cl)Cl)c1cc([N+](=O)[O-])cc([N+](=O)[O-])c1 (centres undefined),n,61.0
COCCNC(=O)c1cnn2c(C)c(Cc3cccc(Cl)c3)c(C)nc12,n,n
C=CCOc1ccc2c3c(c(=O)oc2c1C)CCC3,n,n
COc1ccc(C(NC(C)=O)c2ccc3cccnc3c2O)cc1OC (centres undefined),n,100
COCCCNC(=O)N1CCCCCC1c1ccc(Cl)cc1 (centres undefined),72,n
N#CSCCCOc1ccccc1Cl,n,n
CC(C)CC(NC(=O)C(C)Nc1c2ccccc2nc2ccccc12)C(=O)O (centres undefined),n,65.0
CCCNC(=O)c1ccc2ncc3c(=O)n(-c4ccc(C)cc4)[nH]c3c2c1,n,n
Cc1nc(NC2CCCCC2)sc1C(=O)Nc1cccc(F)c1,n,n
Cc1cc(C)n(-c2nn3c(=O)c4ccccc4nc3c3ccccc23)n1,n,n
Cc1cn2nc([N+](=O)[O-])cc2c(=O)o1,x,n
O=C(c1n[nH]c2c1CCCCCC2)N1CCc2c(nc3cc(-c4ccccc4)[nH]n3c2=O)C1,n,n
CCN(CC)c1ccc2cc(C(N)=O)c(=Nc3ccccc3C)oc2c1,n,54.0
COCc1nnc(NC(=O)C2CC(=O)N(CCc3c[nH]c4ccc(C)cc34)C2)s1 (centres undefined),n,n
CCc1ccc(S(=O)(=O)N2CCN(Cc3nc4ccccc4[nH]3)CC2)s1,n,100
O=C(Nc1ccc(Cl)cc1)N(Cc1cccnc1)Cc1ccccc1Cl,n,n
O=C(c1ccncc1)N(c1ccc2oc3c(c2c1)CCCC3)S(=O)(=O)c1ccc(F)cc1,n,58.0
C=CCn1c(C(=O)NCc2ccccn2)cc2sc(C)cc21,n,55.7
COc1ccccc1C1CC(c2ccc(C)cc2)=NN1C(=O)CN1CCOCC1 (centres undefined),n,n
OC(C#Cc1ccccc1)c1ccco1 (centres undefined),70,100
Cc1ccc(C)n1-c1cc([N+](=O)[O-])ccc1N1CCN(S(C)(=O)=O)CC1,n,x
SMILES,Pf apPOL inh,mHTT CaM bind
CCn1ccnc1C(O)c1ccc(OCc2ccccc2)c(OC)c1 (centres undefined),n,n
Cc1cccn2c(=O)c(/C=C3\SC(=S)N(C(C)C)C3=O)c(N3CCCC3)nc12,x,n
Cc1ccc(Nc2cc(-n3cccn3)ncn2)cc1,n,n
O=c1[nH]c2ccc(Cl)cc2c(-c2ccccc2)c1Sc1ncn[nH]1,n,n
O=C1CCCC2=C1C(c1ccccc1Cl)n1c(nc3ccccc31)N2 (centres undefined),n,n
CCOc1ccc(NC(=O)C2CCCN(C(=O)c3ccc(F)c(F)c3)C2)cc1 (centres undefined),n,n
Cc1cccn2c(=O)c3cc(C(=O)NCc4ccccc4)c(=N)n(CCCn4ccnc4)c3nc12,n,n
CCc1ccc(CNC(=O)C2c3cc(OC)c(OC)cc3C(=O)N3CCc4ccccc4C23)cc1 (centres undefined),n,n
Cc1ccc(NC(=O)C2CCCN(c3nnc4cccc(C)n34)C2)cc1F (centres undefined),n,53
CC(=O)NC(c1ccc(Cl)cc1Cl)c1ccc2cccnc2c1O (centres undefined),n,100
CC(C)c1ccc(OCC(=O)Nc2nnc(-c3ccc(Br)o3)o2)cc1,n,52.3
CN(Cc1ccccc1)C(=O)c1ccccc1[N+](=O)[O-],n,n
COc1ccc(-c2cccc3c2CCN(C(=O)CCN2CCOCC2)C3C)cc1 (centres undefined),n,n
CC1=C(C(=O)OC(C)C)C(c2cc3c(cc2Br)OCO3)NC(=O)N1 (centres undefined),n,n
CC(=O)Nc1ccc(S(=O)(=O)Nc2ccc3c(c2)oc2ccccc23)cc1,n,n
Cc1ccccc1NS(=O)(=O)c1cc2c(s1)CCN(C(=O)C1CC1)C2,n,n
O=C(Nc1cccnc1)C1C(c2ccccc2)C1(Cl)Cl (centres undefined),n,n
COc1ccc(C(=O)N2CCc3cn(C)c4cccc(c34)C2)cc1,n,55.1
CCCN1CCN(C(=O)c2ccc(-c3cccs3)nc2)CC1,n,n
Cc1nc(C)c2c(n1)N(CC1CCCO1)C(=O)CC2 (centres undefined),n,n
COc1cc(/C=C/c2ccc3cccc(O)c3n2)cc([N+](=O)[O-])c1O,n,93.0
Cc1cc(=O)oc(C)c1C(=O)NCc1cccs1,n,n
O=C(Nc1c(-c2ccccc2)nc2ccccn12)c1ccc(Cl)c([N+](=O)[O-])c1,n,67
CCn1ccc2sc(C)c(C(=O)N3CCN(c4ccc(F)cc4)CC3)c2c1=O,n,54.9
N=C1S/C(=C\c2ccc(-c3ccccc3C(=O)O)o2)C(=O)N1c1nccs1,n,74.0
